The full list was thinned out, with hits kept by preference.
IDE exosite FP: exo-site inhibitors of human IDE, primary screen, biochemical, fluorescence anisotropy, probe displacement. purified IDE, FL-6b probe fluorescence polarization; stronger effect = lower value. AID 1259349, 2017. z-score at 20 µM. Insulin-degrading enzyme (Homo sapiens), P14735. actives 6.3% (n = 17,000);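 active = z-score of -3 or lower, meaning strong loss of probe binding signal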;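 also: His-tagged human IDE residues 42-1019 made in E. coli with 30 nM FL-6b probe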
Target sequence (P14735 42-1019 limits assumed): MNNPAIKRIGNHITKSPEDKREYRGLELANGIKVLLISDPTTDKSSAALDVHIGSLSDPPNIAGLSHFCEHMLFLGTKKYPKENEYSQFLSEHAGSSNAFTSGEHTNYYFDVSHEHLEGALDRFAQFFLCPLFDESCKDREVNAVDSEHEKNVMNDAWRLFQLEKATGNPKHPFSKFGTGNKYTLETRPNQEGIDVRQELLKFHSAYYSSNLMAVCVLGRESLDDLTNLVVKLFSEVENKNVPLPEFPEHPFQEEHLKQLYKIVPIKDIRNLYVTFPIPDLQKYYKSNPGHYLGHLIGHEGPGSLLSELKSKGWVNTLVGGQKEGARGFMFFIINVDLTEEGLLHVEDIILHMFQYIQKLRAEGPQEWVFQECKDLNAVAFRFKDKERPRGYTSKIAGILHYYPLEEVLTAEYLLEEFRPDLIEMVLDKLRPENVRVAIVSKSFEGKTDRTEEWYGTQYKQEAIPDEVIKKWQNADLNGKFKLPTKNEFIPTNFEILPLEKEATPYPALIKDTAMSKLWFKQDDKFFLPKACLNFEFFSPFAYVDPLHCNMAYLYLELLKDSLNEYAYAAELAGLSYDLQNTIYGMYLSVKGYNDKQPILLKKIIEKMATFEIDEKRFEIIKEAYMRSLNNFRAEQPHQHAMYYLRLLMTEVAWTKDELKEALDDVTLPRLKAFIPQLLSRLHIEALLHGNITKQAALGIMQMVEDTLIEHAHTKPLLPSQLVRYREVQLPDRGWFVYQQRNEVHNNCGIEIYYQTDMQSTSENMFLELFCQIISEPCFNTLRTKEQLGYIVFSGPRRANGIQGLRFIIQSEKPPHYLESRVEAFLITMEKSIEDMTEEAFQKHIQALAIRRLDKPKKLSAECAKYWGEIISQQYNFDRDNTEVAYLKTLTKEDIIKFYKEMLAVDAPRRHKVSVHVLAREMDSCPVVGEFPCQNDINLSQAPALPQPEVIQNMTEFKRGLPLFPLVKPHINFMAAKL
* marks the source's active call; other numbers are inactive results.

SMILES | IDE exosite FP
CS(=O)(=O)N1CCCCN2[C@@H](CO)[C@@H](c3ccc(C4=CCCC4)cc3)[C@@H]2C1 | 0.723
O=C(O)C[C@H]1C=C[C@@H](NC(=O)Nc2cc(F)ccc2F)[C@H](CO)O1 | 0.463
COCC(=O)NC[C@H]1N[C@H](CO)[C@@H]1c1ccc(-c2ccccc2)cc1 | -0.596
COCC(=O)NC[C@H]1[C@H](c2ccc(-c3ccccc3)cc2)[C@@H](CO)N1C(C)=O | 2.04
CCC(=O)NC[C@@H]1[C@H](c2ccc(C3=CCCC3)cc2)[C@H](CO)N1C(=O)C1CC1 | 4.78
CCCNC(=O)N1[C@@H]2CNC[C@H]1C2c1ccc(/C=C/c2ccccc2)cc1 (stereo partly specified) | -7.49*
O=C(C1CCCCC1)N1CC(=O)N2[C@H](C1)[C@@H](c1ccc(-c3cccnc3)cc1)[C@@H]2CO | -0.832
C/C=C/c1ccc([C@H]2[C@@H](CO)N3C(=O)CN(C(=O)NC4CCCCC4)C[C@@H]23)cc1 | -0.754
COc1cccc(-c2ccc([C@H]3[C@H](CO)N4CCCCN(C(=O)NC(C)C)C[C@@H]34)cc2)c1 | -12.4*
CCCNC(=O)N1[C@H](CO)[C@@H](c2ccc(C3=CCCC3)cc2)[C@@H]1CNC(=O)CC | 4.06
CC(=O)N1CCCCN2[C@H](CO)[C@H](c3ccc(C#Cc4ccccc4F)cc3)[C@@H]2C1 | -4.93*
O=C(CN1CCOCC1)N1CCCCN2[C@H](CO)[C@H](c3ccc(-c4ccccc4)cc3)[C@H]2C1 | -2.11
CC[C@H]1C/C=C\C[C@H](CC)NC(=O)[C@@H](C)CC(=O)N1 | 1.13
Cc1ccccc1-c1ccc([C@H]2[C@@H](CO)N3CCCCN(S(=O)(=O)Cc4ccccc4)C[C@H]23)cc1 | 0.6
Cc1ccccc1-c1ccc([C@H]2[C@@H](CO)N3C(=O)CN(C(=O)Nc4ccc(F)cc4)C[C@@H]23)cc1 | -10.1*
O=C(Nc1ccc(F)cc1)N1CCCCN2[C@@H](CO)[C@@H](c3ccc(C#Cc4ccccn4)cc3)[C@@H]2C1 | 2.85
O=C(C1CC1)N1CC(=O)N2[C@@H](CO)[C@H](c3ccc(-c4ccccc4F)cc3)[C@@H]2C1 | 0.709
C/C=C/c1ccc([C@@H]2[C@@H](CO)N3C(=O)CN(Cc4ccccc4)C[C@H]23)cc1 | 1.89
Cn1cnc(S(=O)(=O)N2CCCCN3[C@H](C2)[C@H](c2ccc(-c4ccc(F)cc4)cc2)[C@@H]3CO)c1 | 2.92
CC[C@@H]1C/C=C\C[C@@H](C(C)C)NC(=O)CCC(=O)N1 | 1.13
CC(C)(C)[S@@](=O)N1Cc2cc(C(=O)NCc3ccccc3F)nc(-c3cccc(-c4cncnc4)c3)c2[C@H]1CCO | -5.53*
COc1ccccc1-c1ccccc1[C@@H]1[C@@H](C#N)N(C(=O)C2CCC2)[C@@H]1CO | 5.1
CC(C)c1cn(CC[C@@H]2CC[C@@H](NS(=O)(=O)c3ccc(F)cc3)[C@@H](CO)O2)nn1 | 3.37
N#C[C@@H]1[C@@H](c2ccc(C#Cc3ccccc3F)cc2)[C@@H](CO)N1C(=O)C1CCCCC1 | 2.9
CC=Cc1ccc2n(c1=O)C[C@H]1[C@H](CO)[C@@H](C(=O)NCc3cccc(OC)c3)N[C@@H]21 (mixture of isomers) | 0.198
SMILES | IDE exosite FP
O=C(NC[C@H]1[C@H](c2ccccc2)[C@H](CO)N1Cc1cccnc1)c1ccccn1 | 1.19
CN(C)C(=O)c1ccc(-c2ccc([C@@H]3[C@@H](CO)N4CCCCN(S(C)(=O)=O)C[C@@H]34)cc2)cc1 | 2.52
COc1ccc(-c2ccc([C@@H]3[C@@H](C#N)N(C(=O)c4cccnc4)[C@H]3CO)cc2)cc1 | 2.85
C/C=C/c1ccc([C@H]2[C@@H](C#N)N(C(=O)Cc3ccccn3)[C@H]2CO)cc1 | -2.01
CCCC#Cc1ccc([C@@H]2[C@@H](CO)N3CCCCN(CC4CCOCC4)C[C@H]23)cc1 | 0.685
OC[C@H]1[C@@H](c2ccc(C3=CCCC3)cc2)[C@@H]2CN(Cc3ccncc3)CCCCN12 | -0.898
CO[C@@H]1CC[C@@H]2CCOc3c(C#N)cccc3C(=O)N(C)C[C@@H](c3ccccc3)CC(=O)N(C)C[C@@H]1O2 | 0.651
COc1ccccc1-c1ccc(C2[C@@H]3CN(Cc4nccs4)C[C@H]2N3)cc1 (stereo partly specified) | -0.0593
COc1ccc(-c2ccc([C@H]3[C@@H](CO)N4C(=O)CN(C(=O)NC(C)C)C[C@@H]34)cc2)cc1 | 1.25
CCS(=O)(=O)N1CC(=O)N2[C@H](CO)[C@@H](c3ccc(-c4ccccc4C)cc3)[C@@H]2C1 | -15.8*
COc1ccccc1-c1ccc([C@@H]2[C@H]3CN(S(=O)(=O)c4cn(C)cn4)CCCCN3[C@H]2CO)cc1 | -8.45*
CCC(=O)N1CC(=O)N2[C@H](CO)[C@@H](c3ccc(C#Cc4cccc(OC)c4)cc3)[C@@H]2C1 | -5.16*
CC(C)[C@@H]1C/C=C\CCNC(=O)[C@H](C)CC(=O)N1 | 1.97
Cc1ccccc1-c1ccc([C@H]2[C@@H](CO)N3CCCCN(C(=O)Nc4ccccc4)C[C@@H]23)cc1 | -1.37
O=C(c1ccccn1)N1CC(=O)N2[C@H](CO)[C@@H](c3ccc(-c4cccc(F)c4)cc3)[C@H]2C1 | 1.48
O=C(C1CC1)N1CC(=O)N2[C@@H](CO)[C@H](c3ccc(C#Cc4cccc(F)c4)cc3)[C@@H]2C1 | -5.82*
COCC#Cc1ccc([C@H]2[C@H](CO)N3CCCCN(Cc4cncnc4)C[C@@H]23)cc1 | 3.81
COCC(=O)NC[C@@H]1N[C@@H](CO)[C@H]1c1ccc(C2=CCCCC2)cc1 | 1.89
CS(=O)(=O)N1CC(=O)N2[C@H](C1)[C@H](c1ccc(Br)cc1)[C@@H]2CO | 0.0892
COc1ccc(C#Cc2ccc([C@H]3[C@H](CO)N4CCCCN(Cc5ccncc5)C[C@@H]34)cc2)cc1 | 1.78
O=C(c1cnccn1)N1CC(=O)N2[C@H](CO)[C@@H](c3ccc(-c4ccc(F)cc4)cc3)[C@H]2C1 | 0.961
O=C(c1cccnc1)N1CC(=O)N2[C@H](C1)[C@H](c1ccc(-c3ccc(F)cc3)cc1)[C@@H]2CO | -1.12
COCC#Cc1ccc([C@H]2[C@H]3CN(C(=O)c4ccncc4)CC(=O)N3[C@H]2CO)cc1 | -0.807
CCS(=O)(=O)N1CC(=O)N2[C@H](CO)[C@@H](c3ccc(-c4ccccc4)cc3)[C@@H]2C1 | -5.41*
CS(=O)(=O)N1CCCCN2[C@H](C1)[C@H](c1ccc(Br)cc1)[C@@H]2CO | -0.69
SMILES | IDE exosite FP
OC[C@@H]1[C@H](c2ccc(-c3ccc(F)cc3)cc2)[C@H]2CN(Cc3ccncc3)CCCCN12 | 4.26
CCC(=O)N1CCCCN2[C@@H](CO)[C@@H](c3ccc(C#Cc4ccccc4F)cc3)[C@@H]2C1 | -8.15*
CCC(=O)N1[C@H](CO)[C@H](c2ccccc2)C12CN(C(=O)c1ccncc1)C2 | 0.464
O=C(c1ccccc1)N1CC(=O)N2[C@H](CO)[C@H](c3ccc(C#Cc4ccccc4)cc3)[C@H]2C1 | -5.28*
CC(C)CC#Cc1ccc([C@@H]2[C@@H](CO)N3C(=O)CN(S(=O)(=O)c4cccc(F)c4)C[C@H]23)cc1 | -1.97
COCC(=O)NC[C@H]1N[C@H](CO)[C@@H]1c1ccc(-c2ccccc2F)cc1 | -3.08*

Compound activity: PubChem, Broad Institute
